This is an account of results in PubChem BioAssay.

Assay [1] is described as follows: small molecules captured by biotinylated probe aFSTL3 – biochemical, small-molecule microarray, fluorescence 635/667, stem cell growth factor project, primary screen (AID 1064).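 Note: measures binding of the biotinylated anti-FSTL3 antibody to printed compounds.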 The settings on record: higher = more signal.
The nature of assay [2]: binders from COS7 lysate, DM2A8 probe, primary screen, torsin A project, cell lysate, small-molecule microarray, fluorescence 635/667 (AID 1065). The conditions noted are these: higher = more signal, COS7 lysate expressing mutant human TOR1A.
Assay [3] is described as follows: small molecules captured by biotinylated probe aFGF2 – biochemical, small-molecule microarray, fluorescence 635/667, stem cell growth factor project, primary screen (AID 1067).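 Note: measures binding of biotinylated aFGF2 protein to printed compounds on slides; z-score merges feature fluorescence and signal-to-noise across triplicate slides.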 The settings on record: higher = more signal.
The nature of assay [4]: small molecules captured by biotinylated probe aFGF10 – biochemical, small-molecule microarray, fluorescence 635/667, stem cell growth factor project, primary screen (AID 1071).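 Note: score merges 667 nm spot intensity and signal to noise from triplicate slides.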 The conditions noted are these: higher = more signal.
Assay [5] concerns the target Neurogenic locus notch homolog protein 2 (Homo sapiens) (UniProt Q04721). Nature of the assay: small molecules binding Notch2 protein – biochemical, small-molecule microarray, 635 nm fluorescence, stem cell growth factors, primary screen (AID 1073). The conditions noted are these: higher = more signal.
The target in assay [6] is Pro-neuregulin-1, membrane-bound isoform (Homo sapiens) (UniProt Q02297). Nature of the assay: small molecules binding neuregulin-1 protein – biochemical, small-molecule microarray, fluorescence 635/667, psychiatric disease protein project, primary screen (AID 1075).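 Note: score combines 667 nm spot fluorescence with signal to noise.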 The settings on record: NRG1 binding, 635 nm fluorescence, higher = more signal.
Chain of Pro-neuregulin-1, membrane-bound isoform (Homo sapiens) (Q02297 whole entry, looked up, the tested form may be a part, canonical isoform): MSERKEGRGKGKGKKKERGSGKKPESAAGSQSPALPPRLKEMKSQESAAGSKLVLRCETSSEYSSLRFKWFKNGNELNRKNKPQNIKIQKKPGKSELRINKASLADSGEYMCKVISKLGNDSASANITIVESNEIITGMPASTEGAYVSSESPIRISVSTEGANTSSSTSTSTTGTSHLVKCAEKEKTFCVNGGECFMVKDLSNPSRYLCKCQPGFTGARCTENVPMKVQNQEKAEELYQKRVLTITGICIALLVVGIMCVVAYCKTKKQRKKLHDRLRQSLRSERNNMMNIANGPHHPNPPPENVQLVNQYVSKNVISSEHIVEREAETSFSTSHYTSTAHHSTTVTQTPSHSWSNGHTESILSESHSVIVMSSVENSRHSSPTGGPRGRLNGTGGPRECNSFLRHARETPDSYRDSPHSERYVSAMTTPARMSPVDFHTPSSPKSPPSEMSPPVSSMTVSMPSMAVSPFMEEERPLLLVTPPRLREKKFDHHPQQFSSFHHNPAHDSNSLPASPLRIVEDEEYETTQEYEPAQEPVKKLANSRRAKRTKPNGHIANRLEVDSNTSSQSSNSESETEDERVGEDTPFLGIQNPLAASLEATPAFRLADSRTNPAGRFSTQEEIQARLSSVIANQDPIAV
Assay [7] deals with Neuregulin-1 EGF-like domain. As to the kind of experiment: small molecules binding NRG1 EGF domain – biochemical, small-molecule microarray, 635 nm fluorescence, primary screen (AID 1081).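 Note: binding of the protein to compounds printed on small-molecule microarray slides.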 The conditions noted are these: higher = more signal.
The nature of assay [8]: FRG1 expression reporter modulators in myotubes – cell-based, C2C12 myotubes, firefly/Renilla luciferase, luminescence, FRG1 inhibition for FSHD, primary screen (AID 1084). The settings on record: FRG1 promoter luciferase, higher = more signal, called active from +8 up or from −8 down.
The nature of assay [9]: small molecules captured by biotinylated probe aFST – biochemical, small-molecule microarray, fluorescence 635/667, stem cell growth factor project, primary screen (AID 1086).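 Note: score merges 667 nm fluorescence with signal-to-noise of each printed compound spot.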 The settings on record: higher = more signal.
Assay [10] can be described thus: binders of probe aHhip on microarray, primary screen, stem cell growth factor project, biochemical, small-molecule microarray, fluorescence 635/667 (AID 1087).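 Note: score merges spot fluorescence at 667nm with spot signal to noise ratio.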 The conditions noted are these: higher = more signal.
Assay [11] concerns PRMT1 (protein arginine N-methyltransferase 1). As to the kind of experiment: small molecules binding arginine methyltransferase PRMT1 – biochemical, small-molecule microarray, 635 nm fluorescence, primary screen (AID 1088).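 Note: binding of Prmt1 protein to compounds spotted on small-molecule microarray slides.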 The settings on record: higher = more signal.
Assay [12] in a line: growth effects on S. cerevisiae YJM789 – YJM789 clinical isolate, OD600, 24 h, basal, primary screen (AID 1089).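 Note: growth of clinical yeast isolate S. cerevisiae YJM 789 seeded 1000 cells per well; test concentration not given here.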 The conditions noted are these: higher = more signal, called active from +8 up or from −8 down.
Assay [13] is described as follows: S. pombe growth modifiers, basal conditions – strain 972, OD600, 24 h, no modulator, primary screen (AID 1090).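 Note: basal condition with compound alone and no growth modifier present; test concentration not given here.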 The settings on record: S. pombe 972 growth, higher = more signal, called active from +8 up or from −8 down.
The nature of assay [14]: budding yeast growth modifiers under rapamycin – strain BY4716, OD600, 96 h, primary screen (AID 1091). Note: test concentration not given here. The conditions noted are these: S. cerevisiae BY4716 + rapamycin, higher = more signal, called active from +8 up or from −8 down.
The target of assay [15] is Torsin-1A-interacting protein 2 (Homo sapiens) (UniProt Q8NFQ8). Nature of the assay: small molecules binding lysate-expressed LULL1 – cell lysate, human LULL1 lysate, 635/667 nm fluorescence, primary screen (AID 1092).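 Note: probe is lysate of COS7 cells overexpressing human LULL1; score merges per-feature 667 nm fluorescence with signal-to-noise.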 The settings on record: small-molecule microarray, hLULL1 lysate binding, 635 nm fluorescence; higher = more signal.
Chain of Torsin-1A-interacting protein 2 (Homo sapiens) (Q8NFQ8 whole entry, looked up): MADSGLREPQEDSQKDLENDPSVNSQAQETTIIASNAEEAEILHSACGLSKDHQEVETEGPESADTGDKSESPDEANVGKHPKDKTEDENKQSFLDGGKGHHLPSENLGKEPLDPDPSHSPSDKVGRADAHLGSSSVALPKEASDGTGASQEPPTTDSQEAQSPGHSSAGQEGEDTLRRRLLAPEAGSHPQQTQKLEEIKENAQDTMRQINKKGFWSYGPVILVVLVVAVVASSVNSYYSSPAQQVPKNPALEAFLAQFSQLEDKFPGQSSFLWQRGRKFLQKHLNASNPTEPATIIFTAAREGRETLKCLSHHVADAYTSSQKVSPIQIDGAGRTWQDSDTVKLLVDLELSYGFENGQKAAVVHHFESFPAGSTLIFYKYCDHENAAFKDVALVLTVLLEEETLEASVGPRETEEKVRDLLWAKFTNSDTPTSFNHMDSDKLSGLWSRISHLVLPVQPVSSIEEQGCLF
The nature of assay [16]: optical density change of DRC41 E. coli – strain DRC41, OD650, 24 h, E. coli filamentation project, primary screen (AID 1093).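 Note: MC1000 strain lacking acrAB efflux and sulA so SOS filamentation is blocked; test concentration not given here.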 The settings on record: E. coli DRC41 growth, higher = more signal, called active from +8 up or from −8 down.
Assay [17] is described as follows: probe aLefty2 binding to arrayed compounds – biochemical, biotinylated probe, 635/667 nm fluorescence, primary screen (AID 1094).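 Note: score merges spot fluorescence near 667 nm with spot signal-to-noise ratio.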 The settings on record: small-molecule microarray, higher = more signal.
In assay [18] the test system is Noggin (protein binding on small-molecule microarray). Nature of the assay: small molecules binding Noggin protein – biochemical, 635/667 nm fluorescence, primary screen (AID 1095).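 Note: score merges 667 nm feature fluorescence with signal to noise over triplicate slides.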 The settings on record: 635 nm fluorescence, higher = more signal.
Assay [19] addresses Neurogenic locus notch homolog protein 3 (Homo sapiens) (UniProt Q9UM47). Nature of the assay: small molecules binding NOTCH3 protein – biochemical, 635/667 nm fluorescence, primary screen (AID 1096). The conditions noted are these: small-molecule microarray, 635 nm fluorescence, higher = more signal.
Assay [20] in a line: probe aEGFR binding to arrayed compounds – biochemical, biotinylated probe, 635/667 nm fluorescence, primary screen (AID 1097).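 Note: probe is a biotinylated anti-EGFR antibody binding compounds printed on slides; score combines fluorescence near 667 nm and signal to noise of each spot.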 The settings on record: small-molecule microarray, higher = more signal.

Calls of active or inactive are those of the source.

Chain of Neurogenic locus notch homolog protein 2 (Homo sapiens) (Q04721 whole entry, looked up, canonical isoform): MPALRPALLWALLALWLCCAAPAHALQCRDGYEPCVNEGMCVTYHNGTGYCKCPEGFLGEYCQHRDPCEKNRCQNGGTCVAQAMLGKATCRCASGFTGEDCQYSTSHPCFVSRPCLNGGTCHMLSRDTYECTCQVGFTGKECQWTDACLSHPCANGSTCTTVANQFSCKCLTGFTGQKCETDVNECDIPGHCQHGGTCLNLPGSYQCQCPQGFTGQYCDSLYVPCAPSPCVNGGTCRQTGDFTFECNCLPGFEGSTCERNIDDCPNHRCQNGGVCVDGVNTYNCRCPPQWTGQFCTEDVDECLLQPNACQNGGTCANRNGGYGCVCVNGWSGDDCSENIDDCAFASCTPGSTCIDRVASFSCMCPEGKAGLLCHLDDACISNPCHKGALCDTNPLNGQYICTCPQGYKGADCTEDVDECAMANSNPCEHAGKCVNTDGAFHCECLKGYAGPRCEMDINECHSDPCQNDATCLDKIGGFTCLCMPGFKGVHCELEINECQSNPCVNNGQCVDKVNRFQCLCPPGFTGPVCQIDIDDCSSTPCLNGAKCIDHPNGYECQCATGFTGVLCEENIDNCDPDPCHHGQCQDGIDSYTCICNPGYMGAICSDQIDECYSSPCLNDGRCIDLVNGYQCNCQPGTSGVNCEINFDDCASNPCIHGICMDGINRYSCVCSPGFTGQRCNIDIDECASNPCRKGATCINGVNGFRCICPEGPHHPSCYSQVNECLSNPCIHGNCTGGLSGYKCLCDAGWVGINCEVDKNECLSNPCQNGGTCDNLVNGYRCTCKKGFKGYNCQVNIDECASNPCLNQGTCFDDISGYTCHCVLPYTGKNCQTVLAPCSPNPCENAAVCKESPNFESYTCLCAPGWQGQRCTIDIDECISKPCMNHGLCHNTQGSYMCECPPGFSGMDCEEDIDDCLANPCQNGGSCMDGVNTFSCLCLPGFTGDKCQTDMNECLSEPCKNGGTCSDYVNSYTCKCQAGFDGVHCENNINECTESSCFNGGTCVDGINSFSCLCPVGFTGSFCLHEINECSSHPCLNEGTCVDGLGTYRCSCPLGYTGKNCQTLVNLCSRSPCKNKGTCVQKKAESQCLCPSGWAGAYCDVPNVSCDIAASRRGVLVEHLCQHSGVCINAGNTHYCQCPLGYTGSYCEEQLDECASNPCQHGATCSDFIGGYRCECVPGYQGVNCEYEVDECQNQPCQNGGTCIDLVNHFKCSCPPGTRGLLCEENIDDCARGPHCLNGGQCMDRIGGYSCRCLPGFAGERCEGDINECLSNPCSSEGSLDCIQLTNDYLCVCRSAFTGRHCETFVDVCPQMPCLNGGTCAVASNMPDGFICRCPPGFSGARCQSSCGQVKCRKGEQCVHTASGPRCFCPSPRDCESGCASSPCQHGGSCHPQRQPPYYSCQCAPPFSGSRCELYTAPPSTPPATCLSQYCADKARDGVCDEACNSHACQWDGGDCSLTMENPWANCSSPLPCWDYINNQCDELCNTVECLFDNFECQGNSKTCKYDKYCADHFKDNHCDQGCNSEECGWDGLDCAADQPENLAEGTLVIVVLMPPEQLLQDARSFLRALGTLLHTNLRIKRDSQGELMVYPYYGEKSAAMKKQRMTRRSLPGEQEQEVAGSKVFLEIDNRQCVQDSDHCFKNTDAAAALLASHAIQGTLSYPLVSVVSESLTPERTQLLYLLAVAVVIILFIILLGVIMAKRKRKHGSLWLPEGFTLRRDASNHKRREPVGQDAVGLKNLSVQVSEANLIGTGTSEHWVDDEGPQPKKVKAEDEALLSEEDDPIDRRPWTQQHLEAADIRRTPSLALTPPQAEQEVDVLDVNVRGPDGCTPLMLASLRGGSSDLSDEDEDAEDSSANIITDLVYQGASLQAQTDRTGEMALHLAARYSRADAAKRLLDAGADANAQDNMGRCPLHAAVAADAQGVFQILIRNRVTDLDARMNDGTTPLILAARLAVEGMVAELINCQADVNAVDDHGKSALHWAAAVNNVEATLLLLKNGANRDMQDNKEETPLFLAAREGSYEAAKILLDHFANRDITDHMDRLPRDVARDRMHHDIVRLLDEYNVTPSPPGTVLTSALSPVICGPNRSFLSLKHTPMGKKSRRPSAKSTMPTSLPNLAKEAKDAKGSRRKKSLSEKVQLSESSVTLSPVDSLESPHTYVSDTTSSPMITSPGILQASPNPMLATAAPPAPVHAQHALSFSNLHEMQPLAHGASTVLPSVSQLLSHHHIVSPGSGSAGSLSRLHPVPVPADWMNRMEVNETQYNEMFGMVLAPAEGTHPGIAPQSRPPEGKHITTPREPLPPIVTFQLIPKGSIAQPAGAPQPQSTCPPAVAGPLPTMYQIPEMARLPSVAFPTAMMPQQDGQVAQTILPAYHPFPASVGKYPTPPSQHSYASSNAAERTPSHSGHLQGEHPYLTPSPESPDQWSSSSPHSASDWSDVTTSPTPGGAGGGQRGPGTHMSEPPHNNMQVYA

With `COCCOC(=O)N1C(=O)[C@@]2(c3cc(C#CC4(O)CCCCCC4)ccc31)[C@H](c1ccccc1OCCO)N1[C@H](c3ccccc3)[C@H](c3ccccc3)OC(=O)[C@H]1[C@@H]2C(=O)N1CCN(c2ncccn2)CC1`, the composite z-score in [1] is -0.383; in [2], 0.604; in assay [3], -0.0425; in assay [4], 0.801; in assay [5], 1.08; in assay [6], 1.15. Further, the composite z-score was 1.26 in [7]; 0.484 in [9]; -0.134 in [10]; 1.55 in assay [11]; 2.73 in [15]; 0.028 in assay [17]. Moreover, the composite z-score in assay [18] was 0.574; in [19] it was 0.959; in assay [20], 0.219. Also, the z-score was -0.422 (inactive) in [8]; 2.46 (inactive) in assay [12]; 1.5 (inactive) in [13]; 6.01 (inactive) in assay [14]; 1.02 (inactive) in [16].

For the molecule `C=CCN1C(=O)[C@@]2(Cc3ccccc31)N=C(c1ccc(OCCCO)cc1)O[C@H]2c1ccccc1`, the composite z-score in assay [1] was 1.12; in assay [2] it was 0.282; in [3] it was 0.0085; in assay [4], -0.112; in assay [5] it was 1.01; in [6], 1.24. The composite z-score in assay [7] is 1.23; in assay [9], 0.83; in assay [10], -0.144; in assay [11], 1.54; in assay [15], 3.12; in [17], 0.352. The composite z-score in assay [18] amounted to 0.638; in [19] it was 1.11; in assay [20], 0.122. In addition, the z-score was -2.07 (inactive) in [8]; -1.95 (inactive) in assay [12]; -6.68 (inactive) in [13]; 2.77 (inactive) in [14]; 1.44 (inactive) in [16].

Take `COc1ccc([Si](C)(C)[C@H]2[C@H](CCO)O[C@@]3(C(=O)N(Cc4ccc(N(C=O)c5ccccc5)cc4)c4ccccc43)[C@@H]2C)cc1`: the composite z-score in [1] is -0.151; in assay [2] it was -0.177; in [3] it was -0.0602; in [4], 0.143; in [5], -0.285; in assay [6], 0.799. The composite z-score is 0.606 in [7]; -0.267 in [9]; -0.249 in assay [10]; 0.258 in assay [11]; 1.12 in assay [15]; -0.107 in assay [17]. Also, the composite z-score in [18] is 0.0352; in assay [19], 0.033; in assay [20], -0.162. Further, the z-score in assay [8] was -4.11 (inactive); in assay [12], 1.09 (inactive); in [13], 0.302 (inactive); in assay [14] it was 25.2 (active); in [16] it was 0.759 (inactive).

For `CC(CO)N1C(=O)[C@@H]2C3C(=O)OCCC/C=C\[C@H]3OC23C=CCN(C(C)(C)C)C(=O)[C@@H]13` (stereo not given in full), the composite z-score was 0.104 in [1]; 0.733 in [2]; -0.0971 in [3]; 0.255 in assay [4]; 0.162 in assay [5]; 0.182 in assay [6]. Moreover, the composite z-score in [7] was 1.17; in assay [9], -0.269; in [10], 0.0373; in [11], 0.0207; in assay [15] it was 0.478; in assay [17], -0.216. The values for the composite z-score in [18], in [19] and in assay [20] were 0.0872, 0.201 and -0.0905, respectively. Besides, the z-score was -1.23 (inactive) in assay [8]; -0.226 (inactive) in [12]; -0.911 (inactive) in [13]; -0.706 (inactive) in assay [14]; -0.0054 (inactive) in assay [16].

Turning to `C=CCNC(=O)[C@@H]1[C@H]2C(=O)O[C@H](c3ccccc3)[C@H](c3ccccc3)N2[C@H](c2ccccc2OCCO)[C@@]12C(=O)N(C(=O)OCCOC)c1ccccc12`, the composite z-score was 0.599 in assay [1]; 0.603 in assay [2]; -0.107 in assay [3]; 0.73 in assay [4]; 1.32 in assay [5]; 0.848 in [6]. Further, the composite z-score in [7] amounted to 1.29; in [9], 0.562; in assay [10], 0.621; in assay [11], 1.54; in assay [15], 2.64; in assay [17] it was 0.0615. In addition, the composite z-score was 1.71 in [18], 0.884 in assay [19] and -0.0381 in [20]. Further, the z-score in assay [8] was -0.0386 (inactive); in [12], 2.86 (inactive); in [13] it was 2.29 (inactive); in assay [14], 7.26 (inactive); in [16], -0.442 (inactive).
